Test [1] has as its system Vero E6 infected with SARS-CoV-2. Description: morphology score (similarity to uninfected cells); higher = more like uninfected cells. The settings on record: 24 h.
Test [2] has the same test system. Description: SARS-CoV-2 infection rate relative to infected DMSO; higher = more infection, active = 60 or less. The settings on record: 24 h.

Results on 30 compounds are retold here after the supplement of paper PMC13380429.

Molecules are shown by their SMILES.

In turn, `Cn1c2c(c3ccccc31)CCNCC2` (10 µM) gave a morphology score in test [1] of 0.0193. Moreover, the SARS-CoV-2 infection rate in test [2] was 103% (inactive).
`CCN(CC)CCOC(=O)C1(c2ccc([N+](=O)[O-])cc2)CCCC1` [nitrocaramiphen] (10 µM) gave a morphology score in test [1] of 0.137. Moreover, the SARS-CoV-2 infection rate in test [2] is 104% (inactive).
In test [1], `Cc1cnc(-c2cnc(NCCNc3ccc(C#N)cn3)nc2-c2ccc(Cl)cc2Cl)[nH]1` (0.833333 µM) showed a morphology score of -0.0902. Besides, the SARS-CoV-2 infection rate in test [2] is 108% (inactive).
With `Cc1[nH]c(/C=C2\C(=O)Nc3ccccc32)c(C)c1CCC(=O)O` [orantinib] (10 µM), in test [1], the morphology score stood at 0.123. Moreover, in test [2], the SARS-CoV-2 infection rate is 92.5% (inactive).
The matching figures for `CC1(C)CC[C@]2(C(=O)O)CC[C@]3(C)[C@H](C(=O)C=C4[C@@]5(C)C=C(C#N)C(=O)C(C)(C)[C@@H]5CC[C@]43C)[C@@H]2C1` [bardoxolone] (0.833333 µM): 0.164 and 104% (inactive).
For `COc1cccc(-c2cc(NCc3ccc4c(c3)OCO4)nc(N)n2)c1` (10 µM), in that order: -0.021 and 111% (inactive).
For `CCC1=C[C@@H]2CN3CCc4c([nH]c5ccccc45)[C@@](C(=O)OC)(C2)[C@@H]13` [catharanthine] (10 µM), in test [1], the morphology score was determined as 0.119. In addition, in test [2], the SARS-CoV-2 infection rate was 110% (inactive).
`CC(C)(O)c1ccccc1CC[C@@H](SCC1(CC(=O)O)CC1)c1cccc(/C=C/c2ccc3ccc(Cl)cc3n2)c1` [montelukast] (10 µM) displayed a morphology score in test [1] of 0.169. In addition, in test [2], the SARS-CoV-2 infection rate was 92.5% (inactive).
Take `C1CCC(NC2CCCCC2)CC1` [dicyclohexylamine] (10 µM): the morphology score in test [1] was -0.191. In addition, the SARS-CoV-2 infection rate in test [2] was 114% (inactive).
The compound `CCOC(=O)c1ncn2c1CN(C)C(=O)c1cc(F)ccc1-2` [flumazenil] (10 µM) yielded a morphology score in test [1] of 0.0898. The SARS-CoV-2 infection rate in test [2] was 88.5% (inactive).
With `COc1cc(C(=O)NC2CCN(C)CC2)c(F)cc1Nc1ncc2c(n1)N(C1CCCC1)CC(F)(F)C(=O)N2C` (0.833333 µM), the morphology score in test [1] was -0.193. In addition, the SARS-CoV-2 infection rate in test [2] is 100% (inactive).
For `COc1ccc(-n2c(SCCCN3C(=O)c4cccc5cccc(c45)C3=O)nnc2-c2ccncc2)cc1` (0.833333 µM), in that order: 0.102 and 108% (inactive).
In test [1], `O=c1cc[nH]c(=S)[nH]1` [2-thiouracil] (10 µM) registered a morphology score of 0.0168. In test [2], the SARS-CoV-2 infection rate was 108% (inactive).
The matching figures for `COC(=O)C1=C(C)NC(C)=C(C(=O)OCCSc2ccccc2)[C@@H]1C` (10 µM): 0.0793 and 94.5% (inactive).
The compound `C[n+]1c2cc(N)ccc2cc2ccc(N)cc21` [acriflavinium] (0.833333 µM) displayed a morphology score in test [1] of 0.0932. Besides, the SARS-CoV-2 infection rate in test [2] is 98.5% (inactive).
The matching figures for `CC(C)[C@H](N)C(=O)OCCOCn1cnc2c(=O)nc(N)[nH]c21` [valaciclovir] (10 µM): -0.0293 and 116% (inactive).
In test [1], `Cc1cc2c(F)c(Oc3ncnn4cc(OC[C@@H](C)OC(=O)[C@H](C)N)c(C)c34)ccc2[nH]1` [brivanib-alaninate] (10 µM) had a morphology score of 0.385. In test [2], the SARS-CoV-2 infection rate was 106% (inactive).
The matching figures for `CC(=O)OC[C@H]1O[C@@](COC(C)=O)(O[C@H]2O[C@H](COC(C)=O)[C@@H](OC(C)=O)[C@H](OC(C)=O)[C@H]2OC(C)=O)[C@@H](OC(C)=O)[C@@H]1OC(C)=O` [sucrose-octaacetate] (10 µM): 0.0471 and 103% (inactive).
On to `CC(=C(CCO)SSCC1CCCO1)N(C=O)Cc1cnc(C)nc1N` (stereo in doubt) [fursultiamine] (10 µM), for which the morphology score in test [1] was determined as 0.0723. The SARS-CoV-2 infection rate in test [2] was 110% (inactive).
The matching figures for `O=C(Nc1cccc(C(F)(F)F)c1)Nc1ccc(Br)cc1-c1nnn[nH]1` (10 µM): -0.0612 and 108% (inactive).
In test [1], `O=C1[C@H]2CCCC[C@H]2C(=O)N1CCCCN1CCN(c2nsc3ccccc23)CC1` [perospirone] (10 µM) returned a morphology score of 0.0481. In addition, the SARS-CoV-2 infection rate in test [2] was 115% (inactive).
Turning to `CN(C)c1ccc(C(=C2C=CC(=[N+](C)C)C=C2)c2ccc(N(C)C)cc2)cc1` [crystal-violet] (10 µM), the morphology score in test [1] is -0.0788. In test [2], the SARS-CoV-2 infection rate is 114% (inactive).
As to `CC[N+](C)(CC)CC(=O)Nc1c(C)cccc1C` [N-methyllidocaine-iodide] (10 µM), the morphology score in test [1] stood at 0.0478. For the same compound, the SARS-CoV-2 infection rate in test [2] is 100% (inactive).
With `OC[C@H]1O[C@@H](O[C@@H]2[C@H](O)[C@@H](O)[C@H](O[C@H]3[C@H](O)[C@@H](O)C(O)O[C@@H]3CO)O[C@@H]2CO)[C@H](O)[C@@H](O)[C@H]1O` (stereo not given in full) [4-galactosyllactose] (10 µM), in test [1], the morphology score is -0.0673. Besides, in test [2], the SARS-CoV-2 infection rate was 114% (inactive).
The matching figures for `CC(C)(C)N1CCC(c2ccccc2)(c2ccccc2)CC1` [budipine] (10 µM): 0.395 and 76.5% (inactive).
In turn, `COCCCOc1ccnc(C[S+]([O-])c2nc3ccccc3[nH]2)c1C` (stereo not given) [rabeprazole] (10 µM) yielded a morphology score in test [1] of 0.00912. In addition, the SARS-CoV-2 infection rate in test [2] is 106% (inactive).
Turning to `C(#Cc1nc2ncccc2nc1OCCN1CCCC1)c1ccccc1` (0.833333 µM), the morphology score in test [1] was 0.0988. Further, the SARS-CoV-2 infection rate in test [2] was 86% (inactive).
The matching figures for `COc1cc2c(c(OC)c1OC)-c1c(cc3c(c1OC)OCO3)C[C@H](C)[C@@](C)(O)C2` [schisandrol-B] (10 µM): -0.0659 and 106% (inactive).
In test [1], `NS(=O)(=O)c1cc2c(cc1Cl)N=CNS2(=O)=O` [chlorothiazide] (10 µM) yielded a morphology score of -0.179. In test [2], the SARS-CoV-2 infection rate is 106% (inactive).
In turn, `N[C@@H](C(=O)N[C@@H]1C(=O)N2C(C(=O)O)=C(Cl)CC[C@H]12)c1ccccc1` [loracarbef] (10 µM) gave a morphology score in test [1] of 0.167. In addition, the SARS-CoV-2 infection rate in test [2] is 101% (inactive).
